The campaign covered roughly 320,000 compounds. About 7,600 (2.4%) were called active. Where a call stands in place of a potency, no number is given. Not shown: some 3% with an inconclusive outcome. The sample holds actives, similar compounds and a random draw of the others, so the mix is not that of the screen. The call rests on the fitted dose curve; in most records, active means well fitted activation curve with a large enough effect; inconclusive means small, poorly fitted or top-dose-only effect; inactive means no such curve, though single readings can be large or run the other way.
Potency means the concentration at half of the fitted maximal effect.

This test in a line: qHTS Assay for NPC1 Promoter Activators. Further: nearly all actives have a fitted effect of over 60% in size. As to conditions: Huh7 NPC1 promoter luciferase reporter, 24 h; series mostly up to 9.22 µM. The source says: NIH Chemical Genomics Center [NCGC] NIH Molecular Libraries Probe Production centers Network [MLPCN] MLPCN Grant: MH089375-01A1 Assay Submitter (PI): Yiannis A. Ioannou NCGC Assay Overview: Niemann Pick Type C (NPC) is a rare neurodegenerative lipidosis that is characterized by lipid storage in the endosomal/lysosomal system. Treatment modalities for this devastating disease are currently non-existent due to the severe obstacles associated with accessing the central nervous system with proteins or genes. The majority of mutations causing NPC disease are missense mutations that are distributed throughout the length of the NPC1 protein, with the most prevalent being the I1061T allele. Although NPC1 mutant proteins may be functional, they are typically trapped in the ER due to misfolding. […] We have developed and optimized a cell based luciferase reporter assay in 1536 well format for the identification of up-regulators of the mutant NPC1 promoter.
The NPC1 promoter is cloned in front of the luciferase reporter gene, therefore NPC promoter activation results in luciferase expression. Frozen stock of the NPC1 promoter transfected Huh7 cells were obtained from the laboratory of Dr. Yiannis Ioannou (The Mount Sinai School of Medicine, New York, NY). Cells were propagated and maintained at NCGC in medium containing RPMI-1640 supplemented with 10% FBS, 2mM L-glutamine, and 50ug/ml penicillin/streptomycin. Cells were harvested in and plated for assays in OP-MEM I reduced-serum medium supplemented with 10% FBS. The Amplite luciferase reporter gene assay kit was purchased from ABD Bioquest and prepared/stored according to manufacturers recommendations. qHTS Assay Setup: 1.#Dispensed 5ul of Huh7 cells stably expressing NPC1-luciferase at a density of 1500 cells per well 1536-well plates. 2.#Incubate cells at 37C, 5% CO2, and 95% humidity for 2 hours. 3.#Transferred 23nl per well of compound in DMSO solution. 4.#Incubated at 37C, 5% CO2, and 95% humidity for 24 hours. 5.#Dispensed 3ul per well of Amplite reagent(ABD Bioquest) per well. 6.#Incubate at ambient for 10 minutes. 7.#Read using the luminescence protocol on the ViewLux plate reader (Perkin Elmer).
Take `COc1ccc(N(CCC(=O)NCCc2ccccc2)S(=O)(=O)c2ccc(C)cc2C)cc1`: the Potency entry was “inactive”. On to `CCOc1ccc(N/C=C/C(=O)c2ccccc2)cc1`, for which the Potency was 316 nM (active).

Consider `CN(CC(=O)Nc1ccc(Cl)cc1)C(=O)c1ccc(COc2ccccc2)cc1`, for which the Potency result was “inactive”. In the case of `CCN1CCN(C(=O)N[C@@H](C(=O)N[C@@H]2C(=O)N3C(C(=O)O)=C(CSc4nnnn4C)CS[C@H]23)c2ccc(O)cc2)C(=O)C1=O`, the Potency result was “inactive”. Regarding `CCN(CC(=O)Nc1ccc(NC(C)=O)cc1)C(=O)CSC(=S)N1CCCC1`, the Potency result is “inactive”.

In the case of `CC1(C)O[C@@H]2[C@H](O1)[C@@H](COS(=O)(=O)O)O[C@H]2n1cnc2c(=O)[nH]cnc21`, the Potency result is “inactive”.

Turning to `CCc1c(C)nc2cc(C)[nH]n2c1=O`, the Potency result was “inactive”.

Regarding `COc1ccc(/C(O)=C2/C(=O)C(=O)N(c3nc(C)c(C)s3)C2c2ccco2)cc1` (stereo unspecified), the Potency result is “inactive”.

`O=C(/C=C/NCc1ccc(F)cc1)c1ccccc1`: the Potency result was “inactive”. The value for `Cc1nc(COc2cccc(Cl)c2)sc1C(=O)/C=C/N(C)C` was “inactive”. In the case of `CCOC(=O)C1CCN(S(=O)(=O)c2ccc3c(c2)N(C(C)=O)CCO3)CC1`, the Potency result was “inactive”. As for `CC(=O)c1ccc(S(=O)(=O)N2CCN(C(=O)/C=C/c3ccc4ccccc4n3)CC2)cc1`, the Potency result is “inactive”. For the compound `CC(C)Oc1ccc(S(=O)(=O)N2CCOCC2)cc1NC(=O)C1CCCC1`, the Potency result is “inactive”.

As to `C=CCNc1cnn(-c2ccc(C)cc2)c(=O)c1Cl`, the Potency is 2820 nM (active). The value for `Cc1ccc(NC(=O)NC(=O)c2ccccc2)cc1F` was 562 nM (active); that for `CCCc1ccc(OCCNC(=O)c2ccccc2Br)cc1` was “inactive”. Consider `NC(=O)c1cc2ccccc2o/c1=N/NC(=O)c1cccc(F)c1`, for which the Potency entry is “inactive”. For the compound `CC1CCCCC12NC(=O)N(CC(=O)Nc1ccc(S(=O)(=O)Nc3ncccn3)cc1)C2=O` (stereo unspecified), the Potency entry was “inactive”. Turning to `NS(=O)(=O)c1ccccc1NC(=O)c1c(O)c2ccccc2[nH]c1=O`, the Potency was 562 nM (active). The value for `CC(=O)C[C@@H](O)CC(=O)[C@H]1OC(=O)CCCCCCc2ccccc21` was “inactive”; that for `COc1ccc(NC(=O)CC2SC(N3CCCCC3)=NC2=O)cc1OC` (stereo unspecified) was “inactive”.

For the compound `O=C(CSc1nc2[nH]c(=O)[nH]c(=O)c2s1)Nc1cccc(F)c1`, the Potency entry is “inactive”.

For `CCc1nnc(NC(=O)c2cc(S(=O)(=O)N3CCCCC3)ccc2C)s1`, the Potency result was “inactive”. Consider `Nc1ccc(N=Nc2ccccc2Cl)c(N)n1`, for which the Potency was 3160 nM (active).

Regarding `CC(C)(C)C(=O)OCc1nc(-c2ccc(O)c(O)c2)cs1`, the Potency result was “inactive”.

As for `COc1ccc(C(=O)N2CCN(c3ccc(C(C)=O)cc3F)CC2)cc1S(=O)(=O)NC1CC1`, the Potency result was “inactive”. `O=C(CSCc1ccc(Cl)cc1)N1CCN(Cc2ccc3c(c2)OCO3)CC1`: the Potency entry is “inactive”.

`O=C(Nc1ccon1)c1cccc(Cl)c1`: the Potency entry was “inactive”. Regarding `CCC1(C)CC(=O)NC1=O` (stereo unspecified), the Potency entry was “inactive”. Turning to `COc1cccc(C(=O)Nc2ccc(N3CCCC3)cc2)c1`, the Potency was 891 nM (active). As for `Cc1c(C=O)n(C)n(-c2ccccc2)c1=O`, the Potency result was “inactive”.

Turning to `CC(=O)Nc1ccc(NC(=O)CCN2C(=O)C3CC=CCC3C2=O)cc1` (stereo unspecified), the Potency entry is “inactive”. The value for `O=C(Nc1nc2cc3c(cc2s1)OCCO3)c1cccc(S(=O)(=O)N2CCOCC2)c1` was “inactive”; that for `CCCCOc1ccc(-c2nnc(-c3ccco3)o2)cc1` was 1580 nM (active). The value for `COc1ccc(N2C(=O)CCC(C(=O)Nc3ccccn3)C2c2ccc(OC)c(OC)c2)cc1` (stereo unspecified) was “inactive”. Turning to `Cc1cc(C)cc(NC(=O)C(c2ccccc2)N2CCN(CC(=O)N3CCCC3)CC2)c1` (stereo unspecified), the Potency result is “inactive”.

On to `O=C(Cc1cccs1)Nc1ccc([N+](=O)[O-])cc1`, for which the Potency entry is “inactive”.

On to `CC(=O)c1ccc(N2CCN(C(=O)c3ccc(Cl)c(S(=O)(=O)NC4CC4)c3)CC2)c(F)c1`, for which the Potency entry is “inactive”. Regarding `COC(=O)[C@]1(C)CCC[C@@]2(C)C3CC[C@]4(OC(C)=O)C[C@@]3(CCC21)CC4=NO` (stereo partly specified), the Potency entry is “inactive”. Take `CCOc1ccc2nc(NC(=O)c3cc([N+](=O)[O-])ccc3N3CCOCC3)sc2c1`: the Potency entry is “inactive”. `Nc1nc(SCC(=O)Nc2ccc(Cl)c([N+](=O)[O-])c2)n[nH]1`: the Potency result is “inactive”. For `O=C(CNC(=O)c1ccccc1Br)NCCSc1ccc(Br)cc1`, the Potency result was “inactive”. In the case of `Cc1cccc(NC(=O)COc2ccc(Br)cc2C)n1`, the Potency was 2820 nM (active). On to `CCN(c1cccc(C)c1)S(=O)(=O)c1ccc(-c2coc(C)n2)cc1`, for which the Potency result was “inactive”. On to `COc1ccc(-c2noc(CN(C)S(=O)(=O)c3ccc(C)cc3)n2)cc1`, for which the Potency result is “inactive”. The value for `Cc1cnc(NC(=O)c2ccccn2)s1` was 447 nM (active); that for `O=C(CN1CCN(c2ccc(Cl)cc2)CC1)N1CCCC1` was “inactive”. Regarding `Cc1ccc(OCCOc2cccc(/C=N/NC(N)=O)c2)cc1`, the Potency was 2820 nM (active). With `CC(C)(C)NC(=O)Cn1nnc(-c2ccccc2Cl)n1`, the Potency was 3980 nM (active). The value for `O=C(CCNC(=O)c1ccc(Br)cc1)NCC(c1ccco1)N1CCCCC1` (stereo unspecified) was “inactive”. Turning to `O=C1Cc2cc(S(=O)(=O)Nc3cccc(F)c3)ccc2N1`, the Potency entry was “inactive”. With `CCN1C(=O)[C@@H]2[C@@H](c3ccc(-c4cccc(Cl)c4)cc3)N3CCC[C@@]3(C(=O)OC)[C@@H]2C1=O`, the Potency entry is “inactive”. For the compound `Cc1occc1-c1nnc(SCC(=O)NC2CCCCC2)o1`, the Potency entry is “inactive”. As to `CC(C)Cc1cc(C(=O)NCCc2ccccc2)no1`, the Potency is 2820 nM (active). Regarding `CCCOC1CCCN(C(=O)c2cc(COc3cncc(Cl)c3)on2)C1` (stereo unspecified), the Potency is 3980 nM (active).

As for `O=C(CNC(=O)c1ccccc1Br)NNC(=O)c1cccs1`, the Potency result is “inactive”. Regarding `CSCCC(NC(=O)c1ccco1)C(=O)NCCc1ccc(F)cc1` (stereo unspecified), the Potency entry was “inactive”. The value for `c1ccc(-c2noc(-c3cccs3)n2)nc1` was 398 nM (active); that for `CCOC(=O)c1cc2c(nc1NC(=S)Nc1ccccc1)CC(C)(CC)OC2` (stereo unspecified) was “inactive”; that for `COc1ccc(NC(=O)Nc2ccc3nsnc3c2)cc1` was 1780 nM (active).

For `O=C(NCC#CCSc1nnc(-c2cccc3ccccc23)o1)c1cccs1`, the Potency entry was “inactive”. As to `c1ccc2cc(CCCc3cc4ccccc4cn3)ncc2c1`, the Potency result is “inactive”. The value for `Cc1nc(C)c(-c2csc(NCCc3ccccc3)n2)s1` was “inactive”; that for `O=C(Nc1ccc2oc(-c3ccc4ccccc4c3)nc2c1)c1cccs1` was 891 nM (active); that for `COC(=O)CSc1nnc(-c2cccnc2)o1` was “inactive”. The value for `COc1ccc(Cc2nnc(N/N=C/c3ccccc3O)[nH]c2=O)cc1OC` was “inactive”; that for `CC1(C)O[C@@H]2[C@H](O1)[C@@H](COS(=O)(=O)O)O[C@H]2n1ccc(=O)[nH]c1=O` was “inactive”. With `O=S(=O)(c1cccc(S(=O)(=O)N2CCC(n3nnc4ccccc43)CC2)c1)N1CCCCC1`, the Potency entry is “inactive”. Turning to `O=C(NCc1cccs1)c1ccc2c(c1)ncn2C1CCCC1`, the Potency was 3550 nM (active). Take `C=CCSc1nnc(NC(=O)c2ccc(NC(C)=O)cc2)s1`: the Potency result was “inactive”. As to `CCOC(=O)c1ccc(N/C(=N/S(=O)(=O)c2ccccc2)c2ccccc2)cc1`, the Potency result was “inactive”.

`O=C(NCCc1ccc(F)cc1)c1ccc2nccnc2c1`: the Potency is 1780 nM (active).

For `O=C(Nc1ccc(Br)cn1)c1ccc([N+](=O)[O-])o1`, the Potency result is “inactive”. `Cc1nnc2n1N=C(c1ccccc1)CS2`: the Potency result was “inactive”. The value for `NC(=O)CSc1nnc(NC(=O)c2ccc(Br)o2)s1` was “inactive”. As for `CCc1ccccc1NC(=O)[C@@H]1CCC(=O)N1C1OC(=O)c2c1ccc(OC)c2OC` (stereo partly specified), the Potency entry is “inactive”.

(Values after PubChem BioAssay AID485313 (National Center for Advancing Translational Sciences (NCATS), 2010).)
